Test results published in PubChem BioAssay (EPA / NIEHS).
Where “and” joins values, the source holds several entries; their conditions need not be identical. Equal values may be shown once. Inconclusive results are not listed. A structure can be active in one record and inactive in another. Calls of active or inactive are those of the source. How the source made its calls: active means hit-call score of the fitted dose curve at least 0.9, where 1 is the maximum; inconclusive means response in the unintended direction; inactive means score below 0.9.

These compounds were tested against human Peroxisome Proliferator-activated Receptor alpha (PPARa), PPARA (gene 5465) (UniProt Q07869) (assay: NVS_NR_hPPARa: NovaScreen (NVS) Nuclear Receptor Binding Assay for human Peroxisome Proliferator-activated Receptor alpha (PPARa) (AID 2283359)).
human Peroxisome Proliferator-activated Receptor alpha (PPARa), PPARA (gene 5465), sequence (Q07869 whole entry, looked up): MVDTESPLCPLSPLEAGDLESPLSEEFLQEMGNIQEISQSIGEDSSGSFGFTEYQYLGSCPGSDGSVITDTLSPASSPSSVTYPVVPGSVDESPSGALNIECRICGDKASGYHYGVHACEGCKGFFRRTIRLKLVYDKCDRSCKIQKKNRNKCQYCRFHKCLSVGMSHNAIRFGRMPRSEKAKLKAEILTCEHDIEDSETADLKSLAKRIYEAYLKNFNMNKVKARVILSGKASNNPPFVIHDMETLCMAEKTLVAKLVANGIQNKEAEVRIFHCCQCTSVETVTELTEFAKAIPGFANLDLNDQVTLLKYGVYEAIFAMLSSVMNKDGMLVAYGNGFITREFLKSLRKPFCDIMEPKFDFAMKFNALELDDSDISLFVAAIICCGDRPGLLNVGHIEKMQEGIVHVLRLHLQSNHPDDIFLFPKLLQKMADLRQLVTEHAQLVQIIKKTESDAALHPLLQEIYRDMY
Procedure: NVS_NR_hPPARa is a biochemical, single-readout assay that uses extracted gene-proteins in a cell-free assay. Measurements were taken 1 hour after chemical dosing in a 384-well plate.NVS_NR_hPPARa is one of one assay component(s) measured or calculated from the NVS_NR_hPPARa assay. It is designed to make measurements of fluorescent resonance energy transfer, a form of binding reporter, as detected with fluorescent resonance energy transfer signals by Time-Resolved Fluorescence Resonance Energy Transfer (TR-FRET) technology.Data from the assay component NVS_NR_hPPARa was analyzed into 1 assay endpoint. This assay endpoint, NVS_NR_hPPARa, was analyzed in the positive analysis fitting direction relative to DMSO as the negative control and baseline of activity. Using a type of binding reporter, loss-of-signal activity can be used to understand changes in the binding as they relate to the gene PPARA. Furthermore, this assay endpoint can be referred to as a primary readout, because the performed assay has only produced 1 assay endpoint. To generalize the intended target to other relatable targets, this assay endpoint is annotated to the nuclear receptor intended target family, where the subfamily is non-steroidal.
Binding assays used specific radioligands (tritiated, iodinated) with non-radioactive competitive displacement ligands in agonist or antagonist protocols (as indicated) and various reference compounds and inhibitors to titrate specific binding to receptors and transporters. Most enzyme assays (CYPs, kinases, phosphatases, proteases, HDACs) used recombinant protein and specific substrates (fluorescence mostly, some colorimetric and radioactive) and inhibitors, followed by a biochemical separation of substrate and product. All assays for the biochemical HTS were initially run in duplicate at a single concentration (10 uM for CYP450 assays and 25 uM for all others). […] Each assay was run with positive and negative controls, and concurrent controls on every plate. The follow-up (secondary) screen tested active chemical-pairs in concentration series, as well as a few additional assays not tested in the primary screen, some selected negative inactives, and several cases re-run in the concentration series for confirmatory purposes.

| Compound | outcome | AC50 |
| --- | --- | --- |
| N[C@@H](Cc1cc(I)c(Oc2ccc(O)c(I)c2)c(I)c1)C(=O)O | inactive | 27.3 µM (active) and 20 µM (active) |
| C=CCOC(Cn1ccnc1)c1ccc(Cl)cc1Cl (stereo not given) | inactive | – |
| CC(C)(c1ccc(O)cc1)c1ccc(O)cc1 | – | 105 nM (active) |
| CN(C)C(=O)Nc1ccc(Cl)c(Cl)c1 | inactive | – |
| O=C(c1ccccc1)C1CCCCC1 | inactive | – |
| CC(C)CCCCCCc1ccc(O)cc1 | inactive | – |
| CCOC(=O)c1ccc(O)cc1 | inactive | – |
| S=C(S)NCCNC(=S)S.[Mn+2].[S-]C([S-])=NCCN=C([S-])[S-].[Zn+2] | inactive | 12500 nM (active) |
